The campaign covered roughly 39,000 compounds. About 500 (1.3%) were called active. Shown is part of a subset that was picked to be rich in actives.

The assay concerns S. aureus RN4220. In words: growth inhibition call (relative growth <= 0.2). To be noted: 50 µM.
For the compound `Cc1ccc(S(=O)(=O)N(C)C[C@H]2Oc3ccc(NC(=O)NC(C)C)cc3CC(=O)N([C@H](C)CO)C[C@H]2C)cc1`, the growth inhibition call is “inactive”.

In the case of `Cc1nn(C)c(COc2ccc(N3CCN(S(=O)(=O)N(C)C)CC3)cc2)c1-c1cccc2c(CCCOc3cccc4ccccc34)c(C(=O)O)n(CCN3CCNCC3)c12`, the growth inhibition call was “inactive”.

Take `C[C@H]1CN([C@@H](C)CO)C(=O)c2cc(NC(=O)C3CC3)ccc2O[C@H]1CN(C)C(=O)Nc1ccc2c(c1)OCO2`: the growth inhibition call was “inactive”.

For the compound `COc1ccc(CN(C)C[C@H]2OCCCC[C@@H](C)Oc3ccc(NC(=O)Nc4ccccc4)cc3C(=O)N([C@@H](C)CO)C[C@@H]2C)cc1`, the growth inhibition call was “inactive”.

Consider `CN1CC2(CCN(C(=O)[C@H]3CCC(=O)N3)CC2)COc2ccccc2S1(=O)=O`, for which the growth inhibition call was “inactive”.

For `COc1ccc(C#Cc2ccc3c(c2)[C@]2(C(=O)N3)[C@H](C(=O)O)[C@H]3C(=O)O[C@H](c4ccccc4)[C@H](c4ccccc4)N3[C@@H]2c2ccc(O)cc2)cc1`, the growth inhibition call was “inactive”.

As to `COc1ccc2c3c(n(c2c1)C)[C@@H](CO)N(Cc1ccccc1F)C[C@]13CN(C1)C(=O)C1CCOCC1`, the growth inhibition call was “inactive”.

Turning to `O=C(O)[C@H](O)c1ccccc1`, the growth inhibition call is “inactive”.

As to `COc1cc2nc(N3CCCN(Cc4ccccc4)CC3)nc(NC3CCN(Cc4ccccc4)CC3)c2cc1OC`, the growth inhibition call was “inactive”.

Regarding `C[C@H](CO)N1C[C@H](C)[C@H](CN(C)Cc2ccccc2)Oc2ccc(NC(=O)CCN3CCOCC3)cc2CC1=O`, the growth inhibition call was “inactive”.

For `CC(C)NC(=O)NCC[C@H]1CC[C@H](NC(=O)CN(C)C)[C@@H](CO)O1`, the growth inhibition call is “inactive”.

On to `CC(C)c1onc(-c2c(Cl)cccc2Cl)c1COc1ccc(C=Cc2cccc(C(=O)O)c2)c(Cl)c1`, for which the growth inhibition call is “inactive”.

As for `O=C1CN(/N=C/c2ccc([N+](=O)[O-])o2)C(=O)N1`, the growth inhibition call was “active”.

For the compound `C[C@H](CO)N1C[C@H](C)[C@@H](CN(C)Cc2ccccc2)Oc2ccc(NC(=O)Cn3cnnn3)cc2CC1=O`, the growth inhibition call is “inactive”.

For the compound `C[C@H](CO)N1C[C@H](C)[C@H](CN(C)C(=O)Nc2ccc3c(c2)OCO3)Oc2ncc(C#CC(C)(C)O)cc2C1=O`, the growth inhibition call was “inactive”.

As for `Nc1ccc(Oc2ccc3ccccc3c2Cl)c(Cl)c1`, the growth inhibition call was “active”.

Take `CC(=O)OC[C@H]1O[C@@](COC(C)=O)(O[C@H]2O[C@H](COC(C)=O)[C@@H](OC(C)=O)[C@H](OC(C)=O)[C@H]2OC(C)=O)[C@@H](OC(C)=O)[C@@H]1OC(C)=O`: the growth inhibition call was “inactive”.

`C[C@@H]1CN([C@@H](C)CO)C(=O)c2cc(NS(C)(=O)=O)ccc2O[C@H]1CN(C)C(=O)Nc1ccccc1`: the growth inhibition call is “inactive”.

Consider `CC(C)NC(=O)N(C)C[C@H]1OCCCC[C@@H](C)Oc2ccc(NC(=O)C3CCCCC3)cc2C(=O)N([C@H](C)CO)C[C@H]1C`, for which the growth inhibition call is “inactive”.

With `Cc1noc(C)c1NC(=O)N(C)C[C@H]1OCCCC[C@@H](C)Oc2ccc(NC(=O)NC3CCCCC3)cc2C(=O)N([C@H](C)CO)C[C@@H]1C`, the growth inhibition call was “inactive”.

Take `c1ccc(Nc2nc3c(ccc4ccccc43)s2)cc1`: the growth inhibition call is “inactive”.

On to `C[C@H](CO)N1C[C@H](C)[C@H](CN(C)Cc2ccc(C(F)(F)F)cc2)Oc2ccc(NS(=O)(=O)c3ccc(Cl)cc3)cc2C1=O`, for which the growth inhibition call was “inactive”.

For `Cc1occc1CN`, the growth inhibition call is “inactive”.

As to `CC(C)[Si](C#CCCc1ccccc1)(O[C@H](c1ccccc1)c1cn(Cc2ccccc2)nn1)C(C)C`, the growth inhibition call was “inactive”.

On to `FC(F)(F)c1ccc(CSc2c[nH]c3ccccc23)cc1`, for which the growth inhibition call is “active”.

Take `CCCCCC=CCCC(=O)NC1C(Oc2c3cc4cc2Oc2ccc(cc2Cl)C(OC2OC(CO)C(O)C(O)C2NC(C)=O)C2NC(=O)C(NC(=O)C4NC(=O)C4NC(=O)C(Cc5ccc(c(Cl)c5)O3)NC(=O)C(N)c3ccc(O)c(c3)Oc3cc(O)cc4c3)c3ccc(O)c(c3)-c3c(OC4OC(CO)C(O)C(O)C4O)cc(O)cc3C(C(=O)O)NC2=O)OC(CO)C(O)C1O` (stereo unspecified) [TEICOPLANIN [A(2-1) shown]]: the growth inhibition call is “active”.

With `CO[C@H]1/C=C\O[C@@]2(C)Oc3c(C)c(O)c4c(O)c(c(/C=N/N=C/N5CCCCC5)c(O)c4c3C2=O)NC(=O)/C(C)=C\C=C/[C@H](C)[C@H](O)[C@@H](C)[C@@H](O)[C@@H](C)[C@H](OC(C)=O)[C@@H]1C`, the growth inhibition call was “active”.

Turning to `O=C1OC(c2ccc(O)cc2)(c2ccc(O)cc2)c2ccccc21`, the growth inhibition call was “inactive”.

As for `O=C(O)[C@@H]1CCCCN1`, the growth inhibition call is “inactive”.

As to `Cn1cncc1[C@@](N)(c1ccc(Cl)cc1)c1ccc2c(c1)c(-c1cccc(Cl)c1)cc(=O)n2C`, the growth inhibition call is “active”.

With `Cc1ccc(S(=O)(=O)Nc2ccc3c(c2)CC(=O)N([C@@H](C)CO)C[C@H](C)[C@H](CN(C)S(=O)(=O)c2c(C)noc2C)O3)cc1`, the growth inhibition call was “inactive”.

Consider `C[C@H]1CCCCO[C@@H](CN(C)C(=O)Nc2ccc(C(F)(F)F)cc2)[C@@H](C)CN([C@@H](C)CO)C(=O)c2cc(NC(=O)NC3CCCCC3)ccc2O1`, for which the growth inhibition call was “inactive”.

With `Cc1ccc(-c2ccc3c(c2)O[C@H](CN(C)C(=O)NC(C)C)[C@@H](C)CN([C@@H](C)CO)S3(=O)=O)cc1`, the growth inhibition call was “inactive”.

For `CCN(CCCc1ccccc1)CCCc1ccccc1.O=C(O)CC(O)(CC(=O)O)C(=O)O`, the growth inhibition call was “inactive”.

In the case of `CCNC(=O)[C@@H]1[C@@H](CO)[C@@H]2Cn3c(ccc(-c4ccc(OC)cc4)c3=O)[C@H]1N2S(C)(=O)=O`, the growth inhibition call was “inactive”.

For `Cc1noc(C)c1NC(=O)N(C)C[C@H]1Oc2ccc(NS(=O)(=O)c3ccccc3)cc2C(=O)N([C@@H](C)CO)C[C@H]1C`, the growth inhibition call is “inactive”.

(Values after the antibiotic and cytotoxicity screens of Wong et al. (2023).)
